What all share (assay): peptide microarray binding signal (635 nm), min-max normalized on array (fraction of array maximum); higher = stronger binding
Assay [1] concerns the target T1, HaloTag-ATRX ADD domain (163-292).
T1 chain: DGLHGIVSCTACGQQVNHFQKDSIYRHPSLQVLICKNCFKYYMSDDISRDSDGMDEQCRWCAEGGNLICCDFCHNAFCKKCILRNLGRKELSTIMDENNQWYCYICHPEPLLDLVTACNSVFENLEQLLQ
Here is the method: (§1)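 Histone 13-mer peptides were synthesized as cellulose conjugates with a C-terminal 20-atom PEG linker and printed in triplicate on nitrocellulose. The sequence given is the unmodified backbone; PTMs (Kme1/2/3, Kac, Sph/Tph, Rme/Rme2a/Rme2s, Rcit) are listed in the label and the 'peptide modifications' condition. Slides were probed at 4 °C for 1 h with biotin-labelled (HQ)5-HaloTag reader fusions (ATRX-ADD, ING2-PHD) then streptavidin-Alexa647, or with rabbit histone antibodies then anti-rabbit Alexa647. The mean 635 nm signal of the triplicate spots was scaled 0-1 between the lowest and highest values on each array.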

For assay [2], the target named is HaloTag-ING2 PHD (mouse Ing2 200-280). The protocol:
as §1

For assay [3], the target named is anti-H3K4me3 antibody ab8580. The protocol: as §1
For assay [4], the target named is anti-H3K9me3 antibody ab8898. Here is the method:
as §1

The mark [5] stands for this setting: peptide region: H2A 11-23, binder concentration: 1:2,000 dilution.
Setting [6] is: peptide region: H2A 11-23, binder concentration: 1:10,000 dilution.
[7] abbreviates: peptide region: H2A 11-23, peptide modifications: H2AK15ac, binder concentration: 1:2,000 dilution.
Setting [8] is: peptide region: H2A 11-23, peptide modifications: H2AK15ac, binder concentration: 1:10,000 dilution.
The mark [9] stands for this setting: peptide region: H2A 11-23, peptide modifications: H2AK13ac, binder concentration: 1:2,000 dilution.
[10] abbreviates: peptide region: H2A 11-23, peptide modifications: H2AK13ac, binder concentration: 1:10,000 dilution.
[11] abbreviates: peptide region: H2B 1-13, peptide modifications: H2BK5ac H2BK11ac, binder concentration: 1:2,000 dilution.
[12] abbreviates: peptide region: H2B 1-13, peptide modifications: H2BK5ac H2BK11ac, binder concentration: 1:10,000 dilution.
Where [13] appears, read: peptide region: H2B 1-13, peptide modifications: H2BK5ac H2BS6ph H2BK11ac, binder concentration: 1:2,000 dilution.
[14] abbreviates: peptide region: H2B 1-13, peptide modifications: H2BK5ac H2BS6ph H2BK11ac, binder concentration: 1:10,000 dilution.

± gives the standard deviation.

RAKAKTRSSRAGL [H2A 11-23 R A K A K T R S S R A G L]: the “peptide microarray binding signal” value in assay [1] (peptide region: H2A 11-23, binder concentration: 50 nM) worked out at 0.00404 ± 4.2e-05; in assay [1] (peptide region: H2A 11-23, binder concentration: 500 nM), 0.00457 ± 5.4e-05; in assay [2] (peptide region: H2A 11-23, binder concentration: 10 nM) it was 0.003462 ± 3.2e-05; in assay [2] (peptide region: H2A 11-23, binder concentration: 100 nM), 0.00581 ± 0.00028; in assay [3] (setting [5]), 0.00125 ± 0.0004; in assay [3] (setting [6]), 0.000571. Besides, the figures for the “peptide microarray binding signal” value in assay [4] (setting [5]) and in assay [4] (setting [6]) were 0.000257 ± 2.7e-06 and 0.000692 ± 7.3e-06, respectively.
On to RAKAKTRSSRAGL [H2A 11-23 R A K A Kac T R S S R A G L], for which the “peptide microarray binding signal” value worked out at 0.00502 ± 0.00053 in assay [1] (peptide region: H2A 11-23, peptide modifications: H2AK15ac, binder concentration: 50 nM); 0.00495 ± 0.00038 in assay [1] (peptide region: H2A 11-23, peptide modifications: H2AK15ac, binder concentration: 500 nM); 0.00388 ± 5.4e-05 in assay [2] (peptide region: H2A 11-23, peptide modifications: H2AK15ac, binder concentration: 10 nM); 0.0051 ± 0.00094 in assay [2] (peptide region: H2A 11-23, peptide modifications: H2AK15ac, binder concentration: 100 nM); 0.000321 ± 6.7e-06 in assay [3] (setting [7]); 0.00126 ± 4.3e-05 in assay [3] (setting [8]). Besides, the “peptide microarray binding signal” value in assay [4] (setting [7]) was found to be 0.0004228 ± 4.1e-06; in assay [4] (setting [8]) it was 0.00121 ± 4.9e-05.
Regarding RAKAKTRSSRAGL [H2A 11-23 R A Kac A K T R S S R A G L], the “peptide microarray binding signal” value in assay [1] (peptide region: H2A 11-23, peptide modifications: H2AK13ac, binder concentration: 50 nM) stood at 0.00351 ± 0.00033; in assay [1] (peptide region: H2A 11-23, peptide modifications: H2AK13ac, binder concentration: 500 nM), 0.00457; in assay [2] (peptide region: H2A 11-23, peptide modifications: H2AK13ac, binder concentration: 10 nM) it was 0.003641 ± 3.4e-05; in assay [2] (peptide region: H2A 11-23, peptide modifications: H2AK13ac, binder concentration: 100 nM), 0.0034 ± 0.00042; in assay [3] (setting [9]), 0.00051 ± 3.1e-05; in assay [3] (setting [10]), 0.00103 ± 2.8e-05. For the same molecule, the entries for the “peptide microarray binding signal” value in assay [4] (setting [9]) and in assay [4] (setting [10]) were 0.000378 ± 1.6e-05 and 0.00075 ± 2.9e-05, respectively.
Consider PEPAKSAPAPKKG [H2B 1-13 P E P A Kac S A P A P Kac K G], for which the “peptide microarray binding signal” value in assay [1] (peptide region: H2B 1-13, peptide modifications: H2BK5ac H2BK11ac, binder concentration: 50 nM) came to 0.00439 ± 0.00015; in assay [1] (peptide region: H2B 1-13, peptide modifications: H2BK5ac H2BK11ac, binder concentration: 500 nM), 0.00957 ± 0.00041; in assay [2] (peptide region: H2B 1-13, peptide modifications: H2BK5ac H2BK11ac, binder concentration: 10 nM), 0.00853 ± 0.00038; in assay [2] (peptide region: H2B 1-13, peptide modifications: H2BK5ac H2BK11ac, binder concentration: 100 nM) it was 0.0114 ± 0.0021; in assay [3] (setting [11]), 0.00251 ± 0.0019; in assay [3] (setting [12]) it was 0.00108 ± 3.8e-05. In addition, the “peptide microarray binding signal” value was 0.00198 ± 0.00033 in assay [4] (setting [11]) and 0.00225 ± 0.0002 in assay [4] (setting [12]).
On to PEPAKSAPAPKKG [H2B 1-13 P E P A Kac Sph A P A P Kac K G], for which the “peptide microarray binding signal” value in assay [1] (peptide region: H2B 1-13, peptide modifications: H2BK5ac H2BS6ph H2BK11ac, binder concentration: 50 nM) turned out to be 0.0021 ± 2.5e-05; in assay [1] (peptide region: H2B 1-13, peptide modifications: H2BK5ac H2BS6ph H2BK11ac, binder concentration: 500 nM), 0.00276 ± 5.8e-05; in assay [2] (peptide region: H2B 1-13, peptide modifications: H2BK5ac H2BS6ph H2BK11ac, binder concentration: 10 nM), 0.00603 ± 0.00058; in assay [2] (peptide region: H2B 1-13, peptide modifications: H2BK5ac H2BS6ph H2BK11ac, binder concentration: 100 nM) it was 0.00206 ± 5.4e-05; in assay [3] (setting [13]) it was 0.00364 ± 0.00027; in assay [3] (setting [14]) it was 0.00131 ± 3.4e-05. Moreover, the “peptide microarray binding signal” value in assay [4] (setting [13]) stood at 0.00131 ± 4.4e-05; in assay [4] (setting [14]), 0.00185 ± 8e-05.

The values above are taken from the supplement of paper PMC4022240.
